Measurements reported in the supplement of paper PMC13392028.
The full ranking holds about 4,100 sequences; the median of “RBNS R-value (6-mer enrichment in protein-bound RNA vs input library)” is about 0.99, and the highest 2% start at about 1.4. Many of the other results were omitted from the sample, so the highest values are more common in it than they were.

Test system: PfIESI-1 RRM domain (Plasmodium falciparum ortholog aa 875-1232, GST fusion)
Assay: RBNS R-value (6-mer enrichment in protein-bound RNA vs input library) (ratio); higher = stronger binding preference; the methods of the paper give 50 / 100 / 500 nM protein instead
Procedure: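 RNA Bind-n-Seq: recombinant GST-tagged IESI-1 RRM domain was incubated at room temperature with a random 40-nt in vitro transcribed RNA library at 250, 500 or 1000 nM protein. Bound RNA was pulled down on glutathione beads and sequenced. R-value is the enrichment of each 6-mer in the bound RNA relative to the input library. Each 6-mer sits inside the random 40-mer context, not as an isolated oligo. Values are replicate 1 only.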

Sequence | RBNS R-value (protein concentration: 250 nM) | RBNS R-value (protein concentration: 500 nM) | RBNS R-value (protein concentration: 1000 nM)
AGCGGC | 1.05 | 1.03 | 1.01
GCGAUG | 1.37 | 1.39 | 1.28
CGGAUG | 1.03 | 0.978 | 1.02
UGAAAA | 1.16 | 1.3 | 1.22
UAUGAG | 0.911 | 0.958 | 0.958
AGGACA | 1 | 1.03 | 1.04
CAUGAG | 1.06 | 1.07 | 1.07
AUACUA | 0.816 | 0.825 | 0.779
CACGUU | 0.886 | 0.866 | 0.874
GACUAA | 0.913 | 0.983 | 0.945
GUGUGG | 0.869 | 0.812 | 0.921
AUUCCG | 1.2 | 1.14 | 1.16
CGAUUG | 1.28 | 1.27 | 1.2
CAUCAC | 0.917 | 0.894 | 0.935
CCUCUA | 0.848 | 0.783 | 0.823
GGCACC | 1.38 | 1.2 | 1.29
GAUUUA | 1.33 | 1.46 | 1.22
UCCACU | 0.991 | 0.933 | 0.95
GAAUUU | 1.14 | 1.19 | 1.13
AAUGUA | 0.778 | 0.871 | 0.819
AAUAAU | 0.738 | 0.867 | 0.789
GCAUGG | 0.998 | 0.987 | 1.04
GGAUAG | 1.02 | 0.975 | 0.995
GAAAAA | 1.29 | 1.48 | 1.37

Sequence | RBNS R-value (protein concentration: 250 nM) | RBNS R-value (protein concentration: 500 nM) | RBNS R-value (protein concentration: 1000 nM)
UAUGUC | 0.791 | 0.772 | 0.81
GAUAGC | 1.44 | 1.48 | 1.3
GAAGAC | 1.14 | 1.17 | 1.15
CACCCA | 1.42 | 1.26 | 1.31
AUUCUU | 1.04 | 1.06 | 1.02
CCCGGG | 1.56 | 1.3 | 1.42
ACCUGA | 1.51 | 1.48 | 1.37
AGAUAG | 0.998 | 1.07 | 1.04
GAAUAC | 0.992 | 1.04 | 0.993
GGUCGG | 0.934 | 0.838 | 0.968
AUGAUA | 1.84 | 2.08 | 1.63
CAUGCC | 1.04 | 0.974 | 1.05
AGUAAA | 0.862 | 1.01 | 0.909
AAACGG | 1.06 | 1.07 | 1.08
UCUGAC | 1.02 | 0.998 | 1.05
GUGCGC | 0.961 | 0.907 | 0.975
AUGUAG | 0.952 | 1.04 | 0.956
GGUGAC | 0.986 | 0.987 | 1.01
AGAGUG | 1.09 | 1.09 | 1.05
GACACC | 1.56 | 1.32 | 1.35
CCUCCG | 1.07 | 1.01 | 1.07
UGAUAU | 1.5 | 1.69 | 1.38
UUAGAA | 0.943 | 1.05 | 0.999
CGAUCC | 1.08 | 1.01 | 1.06

Sequence | RBNS R-value (protein concentration: 250 nM) | RBNS R-value (protein concentration: 500 nM) | RBNS R-value (protein concentration: 1000 nM)
ACUAGG | 0.943 | 0.956 | 0.957
UGACAA | 1.07 | 1.14 | 1.08
GAUUAA | 1.24 | 1.42 | 1.2
GGGAUG | 1.12 | 1.08 | 1.09
UGAUAA | 1.67 | 1.89 | 1.54
UUUGAU | 2.39 | 2.62 | 1.95
UUGAUC | 1.32 | 1.35 | 1.22
CUCGAG | 1.38 | 1.28 | 1.27
ACCUGG | 1.19 | 1.11 | 1.17
AUGCGU | 0.924 | 0.929 | 0.959
GAUUGC | 1.7 | 1.68 | 1.42
ACUUAC | 0.815 | 0.767 | 0.76
GAGCGU | 0.994 | 0.96 | 0.986
CUUGAA | 1.1 | 1.09 | 1.1
UGCAAG | 0.989 | 1.01 | 1.03
CUUGAU | 2.01 | 2.15 | 1.74
UAUUUA | 0.769 | 0.744 | 0.736
UGUGAG | 0.948 | 1 | 1.06
UUUGAA | 0.988 | 1.05 | 1.05
AGGAUA | 0.981 | 1.03 | 1.01
UGCGAC | 1.06 | 1 | 1
UUCAUC | 0.934 | 0.912 | 0.924
AUAUGA | 1.1 | 1.23 | 1.07
CCGGGA | 1.4 | 1.21 | 1.27

Sequence | RBNS R-value (protein concentration: 250 nM) | RBNS R-value (protein concentration: 500 nM) | RBNS R-value (protein concentration: 1000 nM)
UAUAGC | 0.876 | 0.87 | 0.833
AUCCUA | 0.949 | 0.898 | 0.9
UACCCG | 1.3 | 1.16 | 1.2
CAUUGC | 0.987 | 0.973 | 0.976
UACCUA | 0.87 | 0.814 | 0.831
CCUGAG | 1.47 | 1.26 | 1.34
CUCGUG | 0.979 | 0.913 | 0.998
AAAAAU | 1.07 | 1.29 | 1.16
AAGCGC | 1.03 | 1.06 | 1.04
CCAUGG | 1.07 | 1.01 | 1.07
ACGAGU | 1.04 | 1.06 | 1.02
CAAUGA | 1.34 | 1.41 | 1.24
AUGAGC | 1.14 | 1.16 | 1.1
GAUAGU | 1.01 | 1.06 | 1
UACCGG | 0.983 | 0.914 | 0.955
UUGAGA | 1.19 | 1.22 | 1.18
GCAUGC | 1.01 | 0.974 | 1
UCCUGU | 0.873 | 0.838 | 0.868
GAUGUG | 1.53 | 1.65 | 1.36
GAUUUG | 1.88 | 1.94 | 1.51
CGAUUA | 1.05 | 1.11 | 1.04
UGACAU | 1.14 | 1.14 | 1.12
UAUUAC | 0.773 | 0.754 | 0.724
GAUUUC | 1.71 | 1.74 | 1.52

Sequence | RBNS R-value (protein concentration: 250 nM) | RBNS R-value (protein concentration: 500 nM) | RBNS R-value (protein concentration: 1000 nM)
AAUUUG | 1.08 | 1.18 | 1.11
UAUGCC | 0.946 | 0.891 | 0.903
CGAUCG | 0.905 | 0.881 | 0.937
CAGAAU | 1.12 | 1.18 | 1.15
GUGAUA | 1.31 | 1.43 | 1.28
GUAACA | 0.845 | 0.924 | 0.87
CGAUGU | 1.13 | 1.16 | 1.09
CAUUGA | 1.33 | 1.37 | 1.22
CUGGGC | 1.06 | 0.987 | 1.04
UGUGAU | 1.55 | 1.73 | 1.39
CUCCCU | 0.934 | 0.873 | 0.909
CAUGCA | 0.934 | 0.914 | 0.92
GAGGCC | 1.15 | 1.07 | 1.13
UAUGGG | 0.895 | 0.916 | 0.918
ACUUGC | 1.02 | 0.979 | 1.01
GGCACA | 1.05 | 1.05 | 1.04
AGGGAG | 1.09 | 1.11 | 1.06
GUCGAG | 0.954 | 0.931 | 0.991
UGAGAG | 1.18 | 1.16 | 1.19
CAUUUA | 0.761 | 0.749 | 0.752
CAUGUC | 0.881 | 0.88 | 0.921
UAGAAU | 1.06 | 1.14 | 1.06
